A selection: hits, their analogues and other compounds. The true share with any hit is near 6.2%.
ATXN2 expr inh: reduces ATXN2 reporter expression in HEK-293 cells | HEK-293 ATXN2-luciferase reporter, luminescence, 24 h | Potency, µM (series often up to 57 µM), for the others: top-dose activity change, negative = inhibition, usual class: inhibitors | actives 0.72% (n = 360,000); note: % is set by controls: 0 for no effect and ±100 for the full control effect; nearly all actives have a fitted effect of over 55% in size
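qHTS (up to 57 uM final) was run with 24 h compound exposure of reporter cells at 37 °C. Each well was multiplexed: SteadyGlo luminescence measured ATXN2-luciferase expression after a fluorogenic Gly-Phe-AFC viability readout (25 uM final).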
KB-V1 cytotox: kills drug-selected multidrug resistant KB-V1 cells | KB-V1 MDR cells viability, CellTiter-Glo, 72 h | Potency, µM (highest dose often 46.1 µM), usual class: cytotoxic | actives 3.4% (n = 400,000) | AID 1347076; note: % is set by controls: 0 for no effect and ±100 for the full control effect; nearly all actives have a fitted effect of over 60% in size
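Readout: CellTiter-Glo luminescence, 10 min after addition. Cells: KB-V1 MDR subline, 72 h at 37 degrees C with compound. Analysis: corrected, normalized data fitted to concentration-effect curves.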
S2 tox: cell viability loss in ATXN counter-screen. S2 cells (HEK-293 line with an ATXN2-luciferase reporter) viability, CellTiter-Fluor protease fluorescence, 24 h. Potency, µM (top dose mostly 56.7 µM), most hits filed as cytotoxic. actives 0.49% (n = 400,000). AID 651635; note: nearly all actives have a fitted effect of over 40% in size
HT1080 IDH1KD tx: kills HT-1080 cells with IDH1 knockdown. AID 686971. Potency, µM (top dose mostly 46.1 µM), without a hit: at the highest dose activity, negative = toxicity, usual class: cytotoxic. HT-1080 IDH1 knockdown viability, ATP luminescence, 48 h. actives 2% (n = 360,000);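 note: 0% = DMSO wells and -100% = cell-free medium wells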
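CellTiter-Glo luminescence after 48 h compound exposure at 37 degrees C of IDH1-knockdown HT-1080 cells in 5% FBS RPMI. %Activity scaled between DMSO wells and cell-free media wells, with curves fitted and assigned curve classes.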
KB-3-1 cytotox: KB-3-1 parental cell cytotoxicity; KB-3-1 viability, CellTiter-Glo ATP luminescence, 72 h; Potency, µM (highest dose often 46.1 µM), actives largely listed as cytotoxic; actives 1.4% (n = 400,000); AID 1347075; note: % is set by controls: 0 for no effect and ±100 for the full control effect; nearly all actives have a fitted effect of over 60% in size
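72 h, 37 °C compound treatment of KB-3-1 parental cells; CellTiter-Glo added, 10 min, luminescence read. Data corrected against DMSO-only plates and normalized before curve fitting.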
HT1080NT lethal: kills 2HG-producing HT-1080-NT fibrosarcoma cells | actives 1.6% (n = 360,000) | HT-1080-NT fibrosarcoma viability, CellTiter-Glo ATP luminescence, 48 h | Potency, µM (highest dose often 46.1 µM), for inactives: at the top dose activity, negative = less viability, most hits filed as cytotoxic;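 note: NT is the 2HG producing partner of a matched IDH1 knockdown line; 0% = DMSO-treated cells and -100% = media-only wells without cells; nearly all actives have a fitted effect of over 55% in size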
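Fibrosarcoma NT cells, 750 per well in 5% FBS RPMI, were exposed to compound for 48 hours. Viability: CellTiter-Glo luminescence.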
Numbers without * were called inactive; i = inactive; ? = inconclusive; . = no result shown; ! = a repeat was not active; [ ] = dose if it differs, or a comment. Calls come from the whole dose curve; as a rule, active = well fitted curve in the direction sought with a large enough effect; inconclusive = small, poorly fitted or top-dose-only effect, or another doubt; inactive = no such curve, though single readings can be large; an effect the other way counts as inactive or inconclusive. Potency is the fitted concentration of half-maximal effect.

SMILES	ATXN2 expr inh	KB-V1 cytotox	S2 tox	HT1080 IDH1KD tx	KB-3-1 cytotox	HT1080NT lethal
COc1cc(CNC(=O)Nc2nnc([C@@H]3C[C@H](O)[C@@H](CO)O3)s2)cc(OC)c1OC	6%	i	i	7%	i	?
O=C(/C=C/c1ccco1)Oc1cccc2cccnc12	-38%	i	?	21µM*	i	?
COc1cccc(N2C(=O)C(CC(=O)Nc3ccccc3)N(CCc3sccc3C)C2=O)c1 (centres undefined)	-24%	i	?	.	i	.
CCc1ccc(S(=O)(=O)ON2C(=O)c3ccccc3C2=O)cc1	30µM*	i	.	-25%	i	-24%
CNC(=S)N/N=C/c1cc(Br)cc(Br)c1O	-24%	i	i	23µM*	i	?
Cc1cc(N2CCN(C)CC2)nc2ccc(NC(=O)c3ccc(C(C)(C)C)cc3)cc12	?	?	16µM*	.	?	.
CC1c2ccccc2CN1NC(=O)c1ccc(Cl)c(S(N)(=O)=O)c1 (centres undefined)	3%	.	i	.	.	.
CC(C)[C@H](NS(=O)(=O)c1cccc(Cl)c1)C(=O)OCC(=O)N1CCN(c2ccccc2)CC1	?	7.3µM*	i	9%	i	15%
COc1ccc2c(c1)[C@H]1[C@H](CO2)[C@H](c2ccccc2)[C@]2(C)C(=O)Nc3cc(Cl)ccc3C(=O)N12	11%	i	i	-26%	i	-16%
Cc1ccc(C(=O)N(Cc2cc3cccc(C)c3nc2N2CCC(O)CC2)C2CC2)cc1	.	.	i	.	.	.
Cc1cccc(C(=O)NNC(=O)c2cc3cc4ccccc4nc3s2)c1	-23%	i	i	21µM*	i	?
CC(C)OC(=O)NCCOC(=O)Nc1cccc(Cl)c1	35%	i	i	-3%	?	-5%
O=C(Nc1ccc(Br)c(C(F)(F)F)c1)c1ccc(C(F)(F)F)cc1	?	?	i	13µM*	?	21µM*
CC(C)(C)NC(=S)N1CCC2CC1c1c(Cl)cccc12 (centres undefined)	-6%	i	i	4%	i	0%
Cn1cc(-c2cnc3c(NC=O)cc(-c4cccc(C(F)(F)F)c4)cn23)cn1	0%	21µM*	i	?	?	-44%
Cc1ccc(NS(=O)(=O)c2cc(NC(=O)c3cc4c(s3)CCCC4)ccc2C)c(C)c1	-7%	3.7µM*	?	-5%	i	-1%
O=C(O)CSc1nnc(COc2ccccc2)n1-c1ccccc1	.	i	?	-1%	i	11%
Cc1oc(-c2ccc(Cl)cc2)nc1CN1CCC(C(=O)NCc2ccco2)CC1	-5%	9.2µM*	i	-2%	i	-25%
O=C(NCCc1ccccc1)c1cc([N+](=O)[O-])ccc1N1CCOCC1	2%	i	i	-2%	i	-10%
Cc1cccc(C)c1OCC(O)CN1CCN(c2ccccn2)CC1 (centres undefined)	-5%	i	i	9%	i	10%
C=C(CN(C)C)C(=O)c1cc(C)ccc1C	11µM*	?	11µM*	4.6µM*	?	?
Cc1cccc(Cn2c(SCc3ccc(C(=O)NCc4ccccc4F)cc3)nc3ccncc32)c1	?	i	?	.	i	.
N#CC1=C(SCC(=O)c2ccccc2)NC2=C(C(=O)CCC2)C1c1ccco1 (centres undefined)	144%	?	?	4.6µM*	18µM*	?
COc1ccc(NC(=O)COc2cccc3c2CCN(Cc2cccnc2)C3=O)c(OC)c1	-25%	5.2µM*	i	-16%	i	-6%
COc1ccc(-c2cc(C3CCN(Cc4ccc([N+](=O)[O-])cc4)CC3)[nH]n2)cc1	-32%[11.3 µM]	i	i	?	i	-12%
SMILES	ATXN2 expr inh	KB-V1 cytotox	S2 tox	HT1080 IDH1KD tx	KB-3-1 cytotox	HT1080NT lethal
CCC(=O)Nc1cc(-c2nn(C)c(=O)c3ccccc23)ccc1N1CCOCC1	1%	i	i	13%	i	1%
O=C(N/N=C/c1ccc([N+](=O)[O-])s1)c1cccc(Br)c1	-34%	?	?	21µM*	i	12µM*
COC(=O)c1ccc(OCC(O)Cn2nnc3ccccc32)cc1 (centres undefined)	41%	23µM*	i	-3%	i	-3%
CCOC(=O)[C@]12CCC=C1N(Cc1ccc(Cl)cc1Cl)C(=O)[C@H](CC(=O)NCc1cccc3ccccc13)C2	3%	?	i	-23%	i	-27%
O=[N+]([O-])c1cc(/C=N/OCc2c(Cl)cccc2Cl)ccc1N1CCOCC1	-4%	13µM*	i	1%	?	4%
CCCC1([C@H](O)C/C=C/[C@H]2[C@H](O)CC(=O)[C@@H]2CCCCCCC(=O)OC)CCC1	.	.	35µM*	.	.	.
Cc1c(C(=S)Nc2ccccc2)cnn1-c1ccc([N+](=O)[O-])cc1	-12%	18µM*	?	-30%	?	-25%
O=C(Cc1ccc(Cl)cc1)NCC(c1cccs1)S(=O)(=O)c1ccc(F)cc1 (centres undefined)	-27%	i	?	.	i	.
Cc1cc(C(=O)OCC(=O)N2CC(=O)Nc3ccccc32)c(C)n1-c1ccc(F)cc1	-10%	16µM*	i	-4%	?	-1%
CC(C)Cn1c(-c2csc3ccccc23)n[nH]c1=S	-5%	16µM*	i	1%	i	-4%
CCOC(=O)C1CCCN(C(=O)CNS(=O)(=O)c2ccc(Br)s2)C1 (centres undefined)	-2%	21µM*	i	-6%	i	7%
COc1ccc(Cl)cc1NC(=O)CN(C)CC(=O)Nc1ccccc1N1CCOCC1	-7%[11.3 µM]	?	?	1.2µM*	i	1.5µM*
COc1ccc(-c2sc3ccc(N4CCOCC4)cc3c2C#CCCO)cc1	?	?	?	23µM*	?	23µM*
COc1cccc(O)c1CN1CCC2(CC1)c1ccccc1[C@@H](NC(=O)c1ccsc1)[C@@H]2OC	.	.	i	.	.	.
Cc1ccc(-n2c(=O)c3c4c(sc3n(CC(=O)C(C)(C)C)c2=O)CCCCC4)cc1C	5%	i	?	.	i	.
Cc1cc(C)cc(NC2=NC3(CCCCC3)N=C(N)N2)c1	0%	i	i	4.6µM*	?	?

Compound activity: PubChem, National Center for Advancing Translational Sciences (NCATS)
